High-throughput results as filed in PubChem.
Pyk2 oligo antag – antagonists of Pyk2 self-association, primary screen, Q293 cells, FERM NanoBiT luminescence, HTS. Protein-tyrosine kinase 2-beta (Homo sapiens), Q14289. z-score (the deposit names both 25 µM and 10 µM). active compounds read low. AID 1347419, 2020. actives 0.83% (n = 99,000);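 active = Z-score of -3 or lower, scaled per plate to the spread of control and sample wells; inactive = z-score above -3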;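 also: negative z-score means lost luminescence so less FERM oligomerization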
CYP2C19 inh – blockers of cytochrome P450 2C19 activity – biochemical, luminescence, ADME assay, primary screen; P33261; CYP2C19 Supersomes, luciferin-H EGE luminescence, 30 min; inhibition, % at 5 µM; actives 21% (n = 96,000); AID 778, 2007;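 active = CYP2C19 inhibition above a set limit at 5 µM in the primary screen, cut at about 50% in these data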;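 also: plate controls were negative control wells for no effect and 2.5 mM tranylcypromine positive control for full effect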
Target sequence (P33261 whole entry, looked up): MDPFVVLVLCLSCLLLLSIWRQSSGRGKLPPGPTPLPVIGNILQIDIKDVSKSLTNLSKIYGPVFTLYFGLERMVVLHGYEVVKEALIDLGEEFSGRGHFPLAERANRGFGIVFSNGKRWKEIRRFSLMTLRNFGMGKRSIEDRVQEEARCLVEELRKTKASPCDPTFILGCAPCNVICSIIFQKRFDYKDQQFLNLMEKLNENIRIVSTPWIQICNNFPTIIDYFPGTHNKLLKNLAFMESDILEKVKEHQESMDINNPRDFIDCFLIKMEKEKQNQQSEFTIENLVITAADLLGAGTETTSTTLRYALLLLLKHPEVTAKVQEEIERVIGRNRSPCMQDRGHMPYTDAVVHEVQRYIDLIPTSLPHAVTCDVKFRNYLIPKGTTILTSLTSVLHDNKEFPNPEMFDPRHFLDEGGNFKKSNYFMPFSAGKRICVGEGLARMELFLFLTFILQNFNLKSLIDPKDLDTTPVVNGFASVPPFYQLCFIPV
CYP2C9 act – human CYP2C9 activators, primary screen, biochemical, luminescence. actives 1.4% (n = 96,000). recombinant CYP2C9, luciferin-H conversion; active compounds read high; factor 1 = untreated enzyme, 0 = blocked. activation factor at 5 µM. Cytochrome P450 2C9 (Homo sapiens), P11712;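 active = activation factor of 2 or more for CYP2C9 at a 5 µM dose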;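 also: 0 = sulfaphenazole-blocked wells and 1 = vehicle-only wells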
CYP2C19 act – human CYP2C19 activators, primary screen, biochemical, luminescence; 96,000 tested, under 10 active; recombinant CYP2C19, luciferin-H EGE luminescence; active compounds read high; 0 = fully inhibited enzyme, 1 = untreated enzyme; Cytochrome P450 2C19 (Homo sapiens), P33261; activation factor at 5 µM; AID 1025, 2008;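 active = activation factor of at least 2 at 5 µM in the primary screen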;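 also: 0 = wells with 2.5 mM tranylcypromine and 1 = vehicle-only wells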
CYP2C9 inhib – blockers of cytochrome P450 2C9 activity – biochemical, luminescence, ADME assay, primary screen | actives 20% (n = 96,000) | CYP2C9 Supersomes, luciferin-H conversion | AID 777, 2007 | inhibition, % at 5 µM | P11712;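 active = blocking of liver enzyme CYP2C9 beyond about 50% at 5 µM, limit read from the data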
The depositor's hits bear a star; · = no result given. An excerpt weighted towards active compounds, which were near 28% of everything screened.

SMILES | Pyk2 oligo antag | CYP2C19 inh | CYP2C9 act | CYP2C19 act | CYP2C9 inhib
Cc1occc1C(=O)N1CCN(c2ccccc2)CC1 | 0 | · | · | · | ·
Cc1onc(-c2ccccc2Cl)c1C(=O)OCC(=O)c1ccc2c(c1)OCCO2 | -2.7 | 55* | 0.5 | 0.4 | 47
COC(=O)c1ccc(NC(=O)CSc2nc3cccnc3n2C)cc1 | 0.92 | · | · | · | ·
COc1ccc2c(c1)c(=O)oc1cc3oc(C)c(C)c3cc12 | · | 70* | 0.8 | 0.3 | 18
CCC(c1nnc(SCc2nc3ccccc3s2)n1Cc1ccccc1)N(C)C (stereo not drawn) | 0.04 | 81* | 0.3 | 0.2 | 74*
COCCn1c(C2CCCCC2)nc2sc3ccccc3c(=O)c2c1=O | 0.68 | 61* | 0.2 | 0.4 | 77*
CC(C)Oc1nnnn1-c1ccccc1 | -0.3 | 39 | 0.4 | 0.6 | 63*
O=C1CC(c2cccc(Cl)c2)CC(O)=C1C=NCCCO (stereo not drawn) | -0.58 | 11 | 2.7* | 0.9 | -170
Cc1cc2cc(C(c3nnnn3CC3CCCO3)N3CCCc4ccccc43)c(=O)[nH]c2cc1C (stereo not drawn) | 0.5 | 16 | 0.7 | 0.8 | 35
O=C(C1CCCN1S(=O)(=O)c1cccc2cccnc12)N1CCn2c1nc1ccccc12 (stereo not drawn) | · | 0 | 0.4 | 1 | 58*
Cn1c(SCC(=O)NCc2ccco2)nnc1-c1c[nH]c2ccccc12 | · | 52* | 0.6 | 0.5 | 38
CCC(C)NC(=O)Cn1nc([N+](=O)[O-])c(Cl)c1C (stereo not drawn) | 0.27 | 26 | 1.1 | 0.7 | -14
CC(=O)N=c1sc2ccccc2n1C | 0.58 | 28 | 0.9 | 0.7 | 14
O=C1C(=C(O)c2ccccc2)C(=O)c2ccccc21 | 0.27 | 1 | 0.6 | 1 | 44
Cc1cc(OCC[N+]2(C)CCCCC2)nc2ccccc12 | 1 | 4 | 1 | 1 | 1
Cc1cccc(NS(=O)(=O)c2ccc3c(c2)OCCO3)c1 | -0.9 | 100* | 0.8 | 0 | 18
C=CCn1nnnc1SCC(=O)Nc1ccccc1C(=O)OC | -0.79 | 91* | 0.6 | 0.1 | 42
C=CC[n+]1c(-c2ccc(OCC)cc2)csc1NNC(=O)Nc1ccccc1 | -0.46 | 6 | 0.9 | 0.9 | 13
O=C(CN1CCOCC1)Nc1ncc(Cc2cccc3ccccc23)s1 | -0.13 | 27 | 1.1 | 0.7 | -5
CC(=O)NN1C(=O)c2ccc(Oc3cccc([N+](=O)[O-])c3)cc2C1=O | 0.11 | 6 | 0.9 | 0.9 | 12
CN(CCOc1ccc(-c2ccn(S(=O)(=O)c3cccc4ccccc34)n2)cc1)c1ccccn1 | 0.84 | 50* | 0.5 | 0.5 | 49
O=C(c1cnc2n(c1=O)CCS2)N1CCN(c2ccccc2F)CC1 | · | 34 | 1 | 0.7 | -4
Cc1ccccc1S(=O)(=O)Nc1nc2ccccc2nc1N1CCOCC1 | -0.39 | 4 | 0.3 | 1 | 70*
CCCOc1ccccc1N1C(=O)CC(N2CCOCC2)C1=O (stereo not drawn) | 0.45 | 4 | 1.2 | 1 | -19
Cc1nc(Cl)c(C(=O)NC(=O)Nc2cccc(C(F)(F)F)c2)c(C)c1[N+](=O)[O-] | -1.3 | · | · | · | ·
SMILES | Pyk2 oligo antag | CYP2C19 inh | CYP2C9 act | CYP2C19 act | CYP2C9 inhib
CCOc1cccc(-c2nnc3sc(C4CCCCC4)nn23)c1 | -1 | 94* | 0.6 | 0.1 | 43
Cc1ccn2cc(CCNC(=O)C3CCCCC3)nc2c1 | · | 24 | 1.1 | 0.8 | -7
CCOc1ccc(C(=O)c2ccc(OCC)c(N)c2)cc1N | -0.55 | 76* | 0.6 | 0.2 | 43
C/C(=N\NC(=O)C(NC(=O)c1ccccc1)C(C)C)c1ccccc1 (stereo not drawn) | 1.5 | 32 | 1 | 0.7 | -4
O=C(CSc1nnnn1-c1cccc2c1CCCC2)NC1CCCC1 | -0.46 | 10 | 3* | 0.9 | -200
O=C(CCc1nc2ccccc2s1)N1CCN(S(=O)(=O)c2cccs2)CC1 | 1.1 | 70* | 0.4 | 0.3 | 59*
O=C(O)c1cnc(-c2ccccc2)nc1Sc1ccc(Cl)cc1 | -1 | 4 | 0.4 | 1 | 61*
Cc1sc2c(c1C)c(=O)n(-c1cccc(C(F)(F)F)c1)c(=O)n2CC(=O)NCc1ccco1 | -0.64 | 10 | 0.9 | 0.9 | 8
Cc1ccc(N2CC(C(=O)Nc3ccncc3)CC2=O)cc1 (stereo not drawn) | 0.7 | 98* | 0 | 0 | 99*
CCOC(=O)c1nnn(-c2ccccc2C#N)c1C | 0.66 | -17 | 1.7 | 1.2 | -70
CC(C)(C)n1nc2c(c1NC(=O)c1cccc(C(F)(F)F)c1)CS(=O)C2 (stereo not drawn) | 0.19 | 24 | 0.9 | 0.8 | 11
CCOC(=O)c1sc2ncnc(OC)c2c1C | 1 | 42 | 0.7 | 0.6 | 32
CCOC(=O)c1cnn(-c2ccccc2)c1-n1cccc1C(=O)C(=O)Nc1ccc(F)cc1 | 1.2 | 39 | 0.3 | 0.6 | 75*
Cc1ccc(NC(=O)CN(C)S(=O)(=O)c2cccc3nsnc23)cc1 | -0.05 | 28 | 0.2 | 0.7 | 77*
CCc1cc2c(NCc3ccco3)ncnc2s1 | 0.68 | 50* | 0.6 | 0.5 | 41
C=CCn1c(SCC(=O)Nc2cc(C)on2)nc2sc(CC)cc2c1=O | -2 | 5 | 0.3 | 0.9 | 72*
COCCNC(=O)Nc1ccc2nc(-c3cccs3)c(-c3cccs3)nc2c1 | 0.56 | 2 | 0.5 | 1 | 52*
Cc1ccc(/C(C#N)=C\c2cn(C)c3ccccc23)cc1 | · | 80* | 0.1 | 0.2 | 92*
CC(=O)Nc1ccc(S(=O)(=O)Nc2nnc(C(C)C)s2)cc1 | -0.47 | -26 | 0.4 | 1.3 | 60*
CC(C)(C)c1ccc(C(=O)OCCNC(=O)c2c(Cl)nc3ccccn23)cc1 | -3.2* | 59* | 0.1 | 0.4 | 92*
Cc1cc(NCCCn2ccnc2)n2nc(C)c(-c3ccccc3)c2n1 | -0.25 | 90* | 0.1 | 0.1 | 88*
Nn1c(SCC(=O)NC2CCCCC2)nnc1-c1ccccc1 | 0.04 | 31 | 1.1 | 0.7 | -10
CCN1CCN(C(=O)c2cc3nc(-c4ccccc4)cc(C(F)(F)F)n3n2)CC1 | 0.3 | 14 | 1 | 0.9 | 3
COc1cc2c(cc1OC)CN(C(=O)c1cc(S(=O)(=O)N3CCOCC3)ccc1Cl)CC2 | -0.14 | 7 | 0.8 | 0.9 | 15
CC1(C)Cc2c(ccc3ccccc23)-c2nnc(-c3cccnc3)n21 | -0.5 | -8 | 1.3 | 1.1 | -32
C=CCn1c(COc2ccccc2F)nnc1SCC(=O)Nc1cc2oc3ccccc3c2cc1OC | 0.54 | 21 | 0.6 | 0.8 | 42
CCOC(=O)c1cnc(SCC(=O)c2ccccc2)nc1N | 0.87 | 78* | 0.8 | 0.2 | 25
CCNC(=O)c1sc(=S)n(CC)c1N | -0.21 | -15 | 1.1 | 1.1 | -8
COc1ccc2nc(NC(=O)c3cccc(S(=O)(=O)N4CCOCC4)c3)sc2c1 | -1.4 | 30 | 0.7 | 0.7 | 34
